D3 antag – blocks the human D3 dopamine receptor. AID 652054. P35462. D3R cells, DiscoveRx beta-arrestin luminescence, antagonist mode; hits give low values. max response, negative = inhibition, %. actives 2.5% (n = 360,000); in the data active means max response below about -50%; inconclusive means no clear call, values can overlap the other calls
Target sequence (P35462 whole entry, looked up): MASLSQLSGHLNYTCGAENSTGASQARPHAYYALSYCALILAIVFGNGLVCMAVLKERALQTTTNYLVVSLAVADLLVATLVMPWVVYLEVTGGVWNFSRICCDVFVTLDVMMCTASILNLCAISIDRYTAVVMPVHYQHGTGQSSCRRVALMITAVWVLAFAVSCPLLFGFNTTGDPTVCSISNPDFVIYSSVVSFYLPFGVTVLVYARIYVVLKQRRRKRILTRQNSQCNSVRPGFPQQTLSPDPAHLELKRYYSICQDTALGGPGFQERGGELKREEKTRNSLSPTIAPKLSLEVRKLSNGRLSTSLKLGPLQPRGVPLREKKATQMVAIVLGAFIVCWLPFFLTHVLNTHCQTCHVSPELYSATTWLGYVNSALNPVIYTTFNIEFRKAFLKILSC
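Cells plated overnight at 1500 cells/well, then exposed to library compounds with dopamine controls for 90 minutes at 37 degrees C. DiscoveRx reagent added for 30–60 minutes at room temperature; luminescence read, quantitative HTS format.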
DT40 TDP1 no CPT – qHTS for Inhibitors of human tyrosyl-DNA phosphodiesterase 1 (TDP1): qHTS in cells in absence of CPT | DT40 Tdp1-/- hTDP1 cells, no CPT, ATP luminescence, 48 h | AID 686978, 2013 | Potency, µM (series often up to 46.2 µM), usual class: inhibitors | actives 15% (n = 420,000); further: nearly all actives have a fitted effect of over 55% in size
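Chicken DT40 Tdp1-/- cells complemented with human TDP1, screened without camptothecin (DMSO vehicle only), 400 cells/well. Compounds pin-transferred, cells incubated at 37 °C for at least 48 hr. Growth read as ATP-dependent luminescence (CellTiter-Glo, 30 min at RT).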
TDP1 cell CPT – growth inhibition of DT40 Tdp1-/-;hTDP1 cells with camptothecin (screen for TDP1 inhibitors); chicken DT40 Tdp1-/-;hTDP1 cells + 20 nM CPT, ATP luminescence, 48 h; Potency, µM (series often up to 46.2 µM), most hits filed as inhibitors; actives 12% (n = 420,000); further: nearly all actives have a fitted effect of over 55% in size
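Cell growth measured by CellTiter-Glo luminescence after a minimum 48 h, 37 C compound exposure with 20 nM CPT in Tdp1-knockout DT40 cells stably expressing hTDP1, seeded 400/well; qHTS titration format.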
IL1B secr inh – inhibitors of inflammasome signaling (IL-1 beta secretion); AID 743279; actives 4.7% (n = 360,000); THP-1 LPS/ATP IL-1B secretion, AlphaLISA, 16 h; hits give low values; activity change, % at 57.5 µM; in the data active means activity change below about -50%; inconclusive means mostly about -30% to -49%
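Secreted IL-1B measured by AlphaLISA bead assay after 16 h compound exposure of THP-1 cells; compounds (final up to 57.5 uM) added 1 h before LPS (250 ng/mL) and ATP (1.25 mM) stimulation; lower signal means less secretion.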
ClpP mod – qHTS Assay for Activators of ClpP | purified B. subtilis ClpP, FRET peptide cleavage, 20 min | Potency, µM (titrated, usually from 57.5 µM) | actives 1.9% (n = 340,000) | AID 651965, 2013; active means well fitted falling curve with a large enough effect; inconclusive means small, poorly fitted or top-dose-only effect; inactive means no such curve, though single readings can be large or run the other way; further: the source files actives as falling curves though it sought activators and does not explain the sign; nearly all actives have a fitted effect of over 65% in size
Target sequence (P80244 whole entry, looked up): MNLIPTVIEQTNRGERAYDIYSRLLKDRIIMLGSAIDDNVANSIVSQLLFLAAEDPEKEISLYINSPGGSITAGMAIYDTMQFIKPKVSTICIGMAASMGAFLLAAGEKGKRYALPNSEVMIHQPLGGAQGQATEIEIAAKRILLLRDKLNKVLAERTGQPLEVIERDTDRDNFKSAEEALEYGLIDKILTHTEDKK
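Buffer: 100 mM Tris/HCl pH8, 100 mM KCl, 0.05% low protease BSA, 2.5% glycerol, 0.01% Tween-20. ClpP 10 microg/mL final; 20 min RT; delta FRET normalized to ADEP and DMSO controls.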
DRD3 agonist – D3 dopamine receptor (human) agonism. AID 652048. actives 0.58% (n = 410,000). D3R DiscoveRx beta-arrestin cells, luminescence, 90 min. max activation, %. P35462; in the data active means max activation above about 30%
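Agonist mode: compounds and dopamine controls were applied to plated cells for 90 min at 37 degrees C after an overnight attachment at 1500 cells/well. Luminescent read-out followed 30 - 60 minutes at room temperature with DiscoveRx detection reagent.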
Numbers stand for hits; [ ] = another dose, or the depositor's remark. The list is not random: actives were taken first. Their share in the collection is about 21%. Unless noted, the call rests on the fitted dose curve; in most records, active means well fitted inhibition curve with a large enough effect; inconclusive means small, poorly fitted or top-dose-only effect; inactive means flat fitted curve, though single readings scatter.

For COc1cccc(-c2nn(C)c3sc(C(=O)NCc4ccccn4)cc23)c1 the results were D3 antag inactive, DT40 TDP1 no CPT inactive, TDP1 cell CPT inconclusive, IL1B secr inh inconclusive, ClpP mod 28µM and DRD3 agonist inactive.
For COc1ccc(OC)c(/C=N\NC(=O)c2ccc(-c3ccccc3)cc2)c1 the results were D3 antag inactive, DT40 TDP1 no CPT inactive, TDP1 cell CPT inconclusive, IL1B secr inh inactive, ClpP mod 28µM and DRD3 agonist inactive.
`O=C(CSc1nn(-c2ccc(Cl)cc2)c(=S)s1)NCC1CCCO1` (configuration not stated) gave D3 antag inactive, DT40 TDP1 no CPT inactive, TDP1 cell CPT inconclusive, IL1B secr inh inactive, ClpP mod inactive and DRD3 agonist inactive.
For COC(=O)c1ccc(N2CCN(S(=O)(=O)c3ccc(Br)cc3)CC2)c([N+](=O)[O-])c1 the results were D3 antag inactive, DT40 TDP1 no CPT inconclusive, TDP1 cell CPT inconclusive, IL1B secr inh inactive, ClpP mod inactive and DRD3 agonist inactive.
CCC(C)(C)C1CCc2[nH]nc(C(=O)NCc3ccc(OC)cc3)c2C1 (configuration not stated) was read as D3 antag inactive, DT40 TDP1 no CPT 15µM, TDP1 cell CPT 23µM, IL1B secr inh inactive, ClpP mod inactive and DRD3 agonist inactive.
CCCC(=O)N1CCN(c2nc(CC(C)C)c3c(c2C#N)CCC3)CC1 was read as D3 antag inactive, DT40 TDP1 no CPT 23µM, TDP1 cell CPT inconclusive, IL1B secr inh -72, ClpP mod inactive and DRD3 agonist inactive.
NC(=O)c1cc(-c2ccccc2)nc(N2CCOCC2)n1 was read as D3 antag inactive, DT40 TDP1 no CPT 12µM, TDP1 cell CPT 21µM, IL1B secr inh -50, ClpP mod inactive and DRD3 agonist inactive.
For O=C(c1cccs1)N1CCN(CCCc2ccccc2)CC1 the results were D3 antag -65, DT40 TDP1 no CPT inactive, TDP1 cell CPT inactive, IL1B secr inh inactive, ClpP mod inactive and DRD3 agonist inactive.
O=C(CN1Cc2ccccc2OC(c2ccsc2)C1)N1CCC(c2nc3ccccc3[nH]2)CC1 (configuration not stated) was read as DT40 TDP1 no CPT inconclusive and TDP1 cell CPT inactive[9.04 µM].
Screening O=C(c1ccccc1)N1CCN(C(=O)c2cccnc2)CC1 returned D3 antag inactive, DT40 TDP1 no CPT inconclusive, TDP1 cell CPT inactive, IL1B secr inh inactive, ClpP mod inactive and DRD3 agonist inactive.
For CCc1ccc(NC(=O)CSc2nnc(-c3ccc(N)cc3)n2C)cc1 the results were DT40 TDP1 no CPT inconclusive, TDP1 cell CPT inactive and ClpP mod inactive.
COc1ccc(-n2c3c(cc(C(=O)NCC(=O)c4ccccc4)c2=O)C(=O)CC(C)(C)C3)cc1 was read as D3 antag inactive, DT40 TDP1 no CPT inactive, TDP1 cell CPT inactive, IL1B secr inh inactive, ClpP mod inactive and DRD3 agonist inactive.
For O=C(NCC(c1ccccc1)c1ccccc1)c1nn(-c2ccccc2Cl)nc1CO the results were DT40 TDP1 no CPT 23µM, TDP1 cell CPT inconclusive, ClpP mod inactive and DRD3 agonist inactive.
CCSc1nnc(-c2ccncc2)o1 was read as D3 antag inactive, DT40 TDP1 no CPT inactive, TDP1 cell CPT inactive, IL1B secr inh inactive, ClpP mod inactive and DRD3 agonist inactive.
Screening COC(=O)CCC(=O)NC(=S)Nc1sc(C)c(C)c1C(N)=O returned D3 antag inconclusive, DT40 TDP1 no CPT 0.15µM, TDP1 cell CPT 0.16µM, IL1B secr inh inactive, ClpP mod inactive and DRD3 agonist inactive.
Screening COc1ccc(N2CCN(C(=O)c3cc(C)oc3C)CC2)cc1 returned D3 antag inactive, DT40 TDP1 no CPT inactive, TDP1 cell CPT inactive, IL1B secr inh inactive, ClpP mod inactive and DRD3 agonist inactive.
Screening CCN(CC)c1ccc(NC(=O)CN(C)Cc2cccs2)cc1 returned D3 antag inactive, DT40 TDP1 no CPT 16µM, TDP1 cell CPT inconclusive, IL1B secr inh inactive and DRD3 agonist inactive.
Screening O=S(=O)(c1ccc(Cl)cc1)c1nc(-c2ccccc2Br)oc1NCc1ccccc1 returned DT40 TDP1 no CPT 13µM, TDP1 cell CPT inconclusive, ClpP mod 20µM and DRD3 agonist inactive.
COc1ccccc1C1=NOC(Cn2c(NCCCO)nc3c2c(=O)n(C)c(=O)n3C)C1 (configuration not stated) was read as D3 antag inactive, DT40 TDP1 no CPT inconclusive, TDP1 cell CPT inactive, IL1B secr inh inactive, ClpP mod inactive and DRD3 agonist inactive.
Screening COc1cccc(-c2ccc(NC(=O)C3CCCN(Cc4cnn(C(C)C)c4)C3)cc2)c1 (configuration not stated) returned D3 antag inactive, DT40 TDP1 no CPT inconclusive, TDP1 cell CPT 23.1µM, IL1B secr inh -78.7, ClpP mod inactive and DRD3 agonist inactive.
For CCn1cc(/C=N\NC(=O)c2ccc3c(c2)c(C)c(C)n3Cc2ccccc2)c(C)n1 the results were D3 antag inactive, DT40 TDP1 no CPT 16µM, TDP1 cell CPT 13µM, IL1B secr inh inactive, ClpP mod inactive and DRD3 agonist inactive.
For CCCC(=O)c1cc2c(cc1NC(=O)c1ccccc1F)OCCO2 the results were D3 antag inactive, DT40 TDP1 no CPT inactive, TDP1 cell CPT inactive, IL1B secr inh inactive, ClpP mod inactive and DRD3 agonist inactive.
For CS(=O)(=O)N1CCc2cc(C(=O)N3CCN(c4ccc(F)cc4)CC3)ccc21 the results were D3 antag inactive, DT40 TDP1 no CPT 21µM, TDP1 cell CPT inconclusive, IL1B secr inh inactive, ClpP mod inactive and DRD3 agonist inactive.
Screening COc1cc2oc(=O)c(CC(=O)N3CCCCC3)c(C)c2cc1Cl returned DT40 TDP1 no CPT inactive, TDP1 cell CPT inactive, ClpP mod inactive and DRD3 agonist inactive.
For CN(C)c1ccc(-c2cc([C@H]3[C@@H]4C=CCC[C@@]4(C)C(=O)N3Cc3ccccc3)ccc2F)cc1 the results were D3 antag inactive, DT40 TDP1 no CPT 23µM, TDP1 cell CPT inconclusive, IL1B secr inh inactive, ClpP mod inactive and DRD3 agonist inactive.
Screening O=C(c1ccc2c(=O)n(C3CCCC3)c(=S)[nH]c2c1)N1CCCCCC1 returned D3 antag inactive, DT40 TDP1 no CPT 13µM, TDP1 cell CPT 15µM, IL1B secr inh inactive and DRD3 agonist inactive.
